This note sets out measurements from article PMC7862700, “An all-to-all approach to the identification of sequence-specific readers for epigenetic DNA modifications on cytosine”.

One assay addresses T1, ETV3 (Homo sapiens, UniProt P41162-2 1-143).
T1 sequence: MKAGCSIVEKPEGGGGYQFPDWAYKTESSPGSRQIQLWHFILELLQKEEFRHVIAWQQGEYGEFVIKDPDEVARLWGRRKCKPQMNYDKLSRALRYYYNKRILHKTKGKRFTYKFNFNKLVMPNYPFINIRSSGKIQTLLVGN
As to the kind of experiment: DAPPL (digital affinity profiling via proximity ligation, sequencing); 10 mM Tris-HCl pH 7.5, 50 mM NaCl, 1 mM DTT, 4% glycerol, room temperature, 30 min; GST-TFs on glutathione beads, 16-mer random dsDNA library, 0.1% formaldehyde crosslink after washing; high values mean tight binding. The conditions noted are these: protein: recombinant; tags: N-terminal GST; dsDNA, one strand shown. In short, it runs like this:
(§1)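 Human transcription factors were made in yeast as GST fusions, captured on glutathione beads and barcoded with DNA. With a tag-only sample included, the pool was incubated with 200 nmole of a random double-stranded 16-mer DNA library in Tris/NaCl/DTT/glycerol buffer at room temperature for 30 min, then crosslinked with 0.1% formaldehyde after washing, ligated by proximity, amplified and sequenced. For binding signal, each hexamer's read frequency for a factor is divided by its frequency for the tag-only sample.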
Regarding TTCCCG, the binding signal was 1.92 fold enrichment (6-mer frequency, TF over GST control).
CTTCCT: the binding signal was 3.61 fold enrichment (6-mer frequency, TF over GST control).
The same measure, in the same setting: to TTGAAA belongs 1.17 fold enrichment (6-mer frequency, TF over GST control).
On the same count and under the same terms, for TACTCT the value was 1.39 fold enrichment (6-mer frequency, TF over GST control); for TCCTCA, 1.61 fold enrichment (6-mer frequency, TF over GST control); for CCTCCC, 1.43 fold enrichment (6-mer frequency, TF over GST control).
With TGGTTT, the binding signal is 1.52 fold enrichment (6-mer frequency, TF over GST control).
Consider ATGAAC, for which the binding signal is 1.28 fold enrichment (6-mer frequency, TF over GST control).
The same measure, in the same setting: for AACCTG the value was 1.2 fold enrichment (6-mer frequency, TF over GST control).
On the same count and under the same terms, for ACAGCT the value was 1.14 fold enrichment (6-mer frequency, TF over GST control).
As for AAATCA, the binding signal was 1.17 fold enrichment (6-mer frequency, TF over GST control).
Still for that read-out and setting: to TGGACT belongs 1.25 fold enrichment (6-mer frequency, TF over GST control); to TGAACT, 1.24 fold enrichment (6-mer frequency, TF over GST control).
With AATCCC, the binding signal is 1.26 fold enrichment (6-mer frequency, TF over GST control).
On to TAAAGT, for which the binding signal was 1.18 fold enrichment (6-mer frequency, TF over GST control).
Consider CCTGGA, for which the binding signal is 1.37 fold enrichment (6-mer frequency, TF over GST control).
Still for that read-out and setting: for AAACCA the value was 1.15 fold enrichment (6-mer frequency, TF over GST control); for CTGTCT, 1.45 fold enrichment (6-mer frequency, TF over GST control); for GCTCCA, 1.14 fold enrichment (6-mer frequency, TF over GST control).
Still for that read-out and setting: to CTTGGG belongs 1.26 fold enrichment (6-mer frequency, TF over GST control); to CTCCTT, 1.95 fold enrichment (6-mer frequency, TF over GST control).
For CTGTAT, the binding signal is 1.32 fold enrichment (6-mer frequency, TF over GST control).
For the sequence ATGCTC, the binding signal was 1.35 fold enrichment (6-mer frequency, TF over GST control).
Still for that read-out and setting: for CTATAT the value was 1.5 fold enrichment (6-mer frequency, TF over GST control).
The same measure, in the same setting: to CTCCAA belongs 1.23 fold enrichment (6-mer frequency, TF over GST control); to CTCAAT, 1.2 fold enrichment (6-mer frequency, TF over GST control).
As to CCTAAT, the binding signal was 1.22 fold enrichment (6-mer frequency, TF over GST control).
Same read-out and setting: for CTGGCT the value was 1.18 fold enrichment (6-mer frequency, TF over GST control); for TATTTG, 1.47 fold enrichment (6-mer frequency, TF over GST control); for CTTCGA, 1.16 fold enrichment (6-mer frequency, TF over GST control).
Same read-out and setting: for ACTATG the value was 1.25 fold enrichment (6-mer frequency, TF over GST control).
For TAAACT, the binding signal was 1.15 fold enrichment (6-mer frequency, TF over GST control).
The same measure, in the same setting: for ATTCAC the value was 1.23 fold enrichment (6-mer frequency, TF over GST control); for CTACAC, 1.39 fold enrichment (6-mer frequency, TF over GST control); for GTATTT, 1.53 fold enrichment (6-mer frequency, TF over GST control).
Same read-out and setting: to AATTTC belongs 1.78 fold enrichment (6-mer frequency, TF over GST control); to TTTCAC, 1.32 fold enrichment (6-mer frequency, TF over GST control); to CTCGTC, 1.34 fold enrichment (6-mer frequency, TF over GST control).
Turning to CCTTCT, the binding signal was 1.44 fold enrichment (6-mer frequency, TF over GST control).
Still for that read-out and setting: to TTACGG belongs 1.17 fold enrichment (6-mer frequency, TF over GST control).

The target of a further assay is ETV6 (Homo sapiens, UniProt P41212 1-452). The assay is described as above. The conditions noted are these: protein: recombinant; tags: N-terminal GST; dsDNA, one strand shown. In outline: as §1
Chain of ETV6 (P41212 whole entry): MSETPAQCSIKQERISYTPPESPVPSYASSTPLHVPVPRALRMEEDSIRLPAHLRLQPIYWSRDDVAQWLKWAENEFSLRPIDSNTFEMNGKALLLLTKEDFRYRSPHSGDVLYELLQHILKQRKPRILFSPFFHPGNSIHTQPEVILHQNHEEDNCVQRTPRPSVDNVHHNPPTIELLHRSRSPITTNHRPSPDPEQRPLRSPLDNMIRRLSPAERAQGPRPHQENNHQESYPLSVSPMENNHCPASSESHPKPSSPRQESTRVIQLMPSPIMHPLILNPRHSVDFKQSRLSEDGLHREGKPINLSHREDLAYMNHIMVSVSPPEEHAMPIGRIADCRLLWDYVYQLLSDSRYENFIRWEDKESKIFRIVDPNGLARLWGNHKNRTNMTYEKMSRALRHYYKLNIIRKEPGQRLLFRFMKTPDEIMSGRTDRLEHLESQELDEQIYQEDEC
Turning to TTCCCG, the binding signal was 2.15 fold enrichment (6-mer frequency, TF over GST control).
With CTTCCT, the binding signal was 3.81 fold enrichment (6-mer frequency, TF over GST control).
For TTGAAA, the binding signal is 1.09 fold enrichment (6-mer frequency, TF over GST control).
Still for that read-out and setting: to TACTCT belongs 1.39 fold enrichment (6-mer frequency, TF over GST control); to TCCTCA, 1.54 fold enrichment (6-mer frequency, TF over GST control); to CCTCCC, 1.44 fold enrichment (6-mer frequency, TF over GST control).
Still for that read-out and setting: for TGGTTT the value was 1.67 fold enrichment (6-mer frequency, TF over GST control).
On the same count and under the same terms, for ATGAAC the value was 1.24 fold enrichment (6-mer frequency, TF over GST control); for AACCTG, 1.14 fold enrichment (6-mer frequency, TF over GST control); for ACAGCT, 1.08 fold enrichment (6-mer frequency, TF over GST control).
For the sequence AAATCA, the binding signal is 1.21 fold enrichment (6-mer frequency, TF over GST control).
Still for that read-out and setting: for TGGACT the value was 1.28 fold enrichment (6-mer frequency, TF over GST control); for TGAACT, 1.22 fold enrichment (6-mer frequency, TF over GST control).
Still for that read-out and setting: to AATCCC belongs 1.42 fold enrichment (6-mer frequency, TF over GST control); to TAAAGT, 1.09 fold enrichment (6-mer frequency, TF over GST control).
Turning to CCTGGA, the binding signal was 1.44 fold enrichment (6-mer frequency, TF over GST control).
In the case of AAACCA, the binding signal was 1.21 fold enrichment (6-mer frequency, TF over GST control).
For CTGTCT, the binding signal is 1.32 fold enrichment (6-mer frequency, TF over GST control).
Turning to GCTCCA, the binding signal is 1.1 fold enrichment (6-mer frequency, TF over GST control).
Take CTTGGG: the binding signal is 1.23 fold enrichment (6-mer frequency, TF over GST control).
Still for that read-out and setting: for CTCCTT the value was 1.76 fold enrichment (6-mer frequency, TF over GST control); for CTGTAT, 1.31 fold enrichment (6-mer frequency, TF over GST control).
The same measure, in the same setting: for ATGCTC the value was 1.44 fold enrichment (6-mer frequency, TF over GST control).
Still for that read-out and setting: to CTATAT belongs 1.43 fold enrichment (6-mer frequency, TF over GST control).
Regarding CTCCAA, the binding signal is 1.28 fold enrichment (6-mer frequency, TF over GST control).
Same read-out and setting: for CTCAAT the value was 1.23 fold enrichment (6-mer frequency, TF over GST control).
On the same count and under the same terms, to CCTAAT belongs 1.31 fold enrichment (6-mer frequency, TF over GST control); to CTGGCT, 1.18 fold enrichment (6-mer frequency, TF over GST control).
On to TATTTG, for which the binding signal is 1.45 fold enrichment (6-mer frequency, TF over GST control).
Still for that read-out and setting: to CTTCGA belongs 1.43 fold enrichment (6-mer frequency, TF over GST control); to ACTATG, 1.19 fold enrichment (6-mer frequency, TF over GST control); to TAAACT, 1.13 fold enrichment (6-mer frequency, TF over GST control).
For the sequence ATTCAC, the binding signal was 1.17 fold enrichment (6-mer frequency, TF over GST control).
For CTACAC, the binding signal is 1.36 fold enrichment (6-mer frequency, TF over GST control).
The same measure, in the same setting: to GTATTT belongs 1.79 fold enrichment (6-mer frequency, TF over GST control); to AATTTC, 1.94 fold enrichment (6-mer frequency, TF over GST control); to TTTCAC, 1.3 fold enrichment (6-mer frequency, TF over GST control).
The same measure, in the same setting: for CTCGTC the value was 1.46 fold enrichment (6-mer frequency, TF over GST control).
Regarding CCTTCT, the binding signal is 1.58 fold enrichment (6-mer frequency, TF over GST control).
The same measure, in the same setting: to TTACGG belongs 1.26 fold enrichment (6-mer frequency, TF over GST control).
